tim23-1 inh = tim23-1 yeast growth inhibition; AID 463212; inhibition, % at 20 µM; S. cerevisiae tim23-1 growth, BacTiter-Glo luminescence, 24 h; 330,000 tested, 1.3% active;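 active = growth inhibition of the mutant yeast at or above 50%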;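 also: temperature-sensitive mutant grown at 25 °C; plate controls were DMSO-treated mutant yeast for no effect and medium wells lacking yeast for full effect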
TIM10 inh = growth inhibitors of TIM10 yeast strain. S. cerevisiae TIM10 strain growth, BacTiter-Glo luminescence, 24 h. inhibition, % at 10 µM. 330,000 tested, 1.4% active. AID 463195;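 active = inhibition of 40% or more at the single tested concentration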;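 also: wild-type TIM10 isogenic control strain grown at permissive 25 °C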
tim10-1 inh = growth inhibitors of tim10-1 mutant yeast. S. cerevisiae tim10-1 ts strain growth, BacTiter-Glo, 24 h. inhibition, % at 20 µM. 330,000 tested, 2.2% active. AID 463190;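 active = inhibition of at least 40%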;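 also: mutant grown at 25 °C; 0% = DMSO wells with yeast and 100% = wells holding no yeast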
SKKanGAS inh = blocks kanamycin growth of S. pyogenes SKKanGAS strain; BacTiter-Glo, 6 h; inhibition, % at 7.5 µM; 300,000 tested, 1.3% active;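 active = mean replicate score, as percent of positive control median, at least 50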;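 also: strain carries kanamycin resistance gene driven by streptokinase promoter and grows in 40 µg/ml kanamycin; loss of luminescence reflects streptokinase promoter inhibition or plain growth inhibition; 0% = median of DMSO wells and 100% = positive control at its reference dose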
NALP1 inh = inhibitors of NALP1 inflammasome in yeast; S. cerevisiae NALP1/ASC/caspase-1 growth, X-gal OD620, 72 h; inhibition, % at 10 µM; 280,000 tested, 0.61% active; AID 2071; in the data active = inhibition mostly above about 24%, no sharp cut-off; inactive = mostly below about 32%
PfHsp90 set2 = reduces growth (ATP signal) of yeast expressing P. falciparum Hsp90; S. cerevisiae expressing PfHsp90, BacTiter-Glo ATP, 48 h; yeast lacking PDR1 and PDR3 efflux regulators; inhibition, % at 9.4 µM; 310,000 tested, 0.32% active; AID 504621;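 active = every replicate shows inhibition above about 80%, whatever the replicate mean, limit read from the data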;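 also: 0% = DMSO neutral controls and 100% = 20 µM radicicol positive controls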
Numbers without * were called inactive; / = not tested or not shown. An excerpt weighted towards active compounds, which were near 4.8% of everything screened.

SMILES	tim23-1 inh	TIM10 inh	tim10-1 inh	SKKanGAS inh	NALP1 inh	PfHsp90 set2
Cc1cccc(C(=O)NC(=S)NNC(=O)COc2c(C)cccc2C)c1	-22	6	-1	107*	28	-7
CC(=O)Nc1ccc(C(=O)N/N=C/c2ccccc2OCc2ccccc2)cc1	5	18	-6	-2	13	41
Cc1ccc2nc(/N=C(\N)NC(=O)NC3CCCCC3)nc(C)c2c1	22	12	-10	53*	26	11
CC(/C=C/c1ccc(N(C)C)cc1)=N/N=C1/NC(=O)CC(C(=O)Nc2ccc(Cl)cc2)S1 (stereo not drawn)	18	24	33	95*	10	-10
C/C(=N\NC(=O)c1ccccc1OCc1ccc(F)cc1)c1ccccn1	4	-9	-25	/	/	5
COc1ccc(OC)c2[nH]c(=O)c(CCNC(C)=O)cc12	2	-2	-2	1	/	16
O=C(NC(NC(=S)Nc1ccc(Cl)cc1Cl)C(Cl)(Cl)Cl)c1cccc([N+](=O)[O-])c1 (stereo not drawn)	6	2	14	106*	0	/
CN(C)c1nc(SCC(=O)Nc2ccccc2)nc(N2CCOCC2)n1	11	27	-5	-2	16	-11
CC1CCN(c2ccccc2NC(=O)c2ccc(Br)o2)CC1	26	-8	3	88*	-8	11
Cn1c(SCc2ccc(C#N)cc2)nnc1-c1ccncc1	-10	-12	-14	-4	-1	13
O=C(N/N=C/c1sc2ccccc2c1O)c1cccc2ccccc12	/	/	/	91*	7	104*
CC(NC(=O)COC(=O)[C@@H]1CCCN1S(=O)(=O)c1ccccc1F)C12CC3CC(CC(C3)C1)C2 (stereo partly drawn)	43	-3	4	-4	/	4
COc1cccc(/C=C2/SC(=S)N(CC(=O)NNC(=O)c3ccccc3O)C2=O)c1	1	25	-6	98*	9	0
Cc1ccc2cc(NC(=O)c3ccccc3)ccc2n1	18	-22	-28	-1	-17	6
CCC(C)Sc1cc(-c2nc3ccc(C)cn3c2NCc2ccccc2)ccc1OC (stereo not drawn)	/	/	/	74*	/	13
CCOc1ccccc1N1CCN(C(=O)c2cccc(-c3ccc(O)cc3)c2)CC1	10	18	1	11	8	104*
Cc1ccc(C(=O)CC(Nc2ccc(F)cc2)c2ccccc2)cc1 (stereo not drawn)	3	17	13	-6	17	10
COc1ccc(/C=N/Nc2nc(Nc3ccccc3)nc(N3CCCCC3)n2)cc1OC	24	26	33	72*	16	/
O=C(NNC(=O)c1cc(-c2ccccc2)nc2ccccc12)c1csc(N2CCOCC2)n1	12	8	5	-9	/	/
O=C(Nc1ccc([N+](=O)[O-])cc1Cl)c1cc(Cl)ccc1O	23	21	30	/	/	7
O=C(Cn1cc2c(n1)CCCCC2)NC1CCN(Cc2ccccc2)CC1	10	-15	2	0	0	-28
O=C1C(=C(I)I)c2ccccc2-c2ccccc21	/	/	/	/	/	106*
COc1ccc(CNc2nc3nc(C)c(Cl)c(=O)n3[nH]2)cc1OC	24	-5	9	0	-9	-7
Nc1nonc1-c1nc2ccccc2n1CC(=O)N/N=C/c1ccc(-c2cccc(C(=O)O)c2)o1	-6	9	-11	68*	4	17
Cc1c(C)n2c(SCC(=O)N3CCOCC3)nnc2[nH]c1=O	-2	-5	-2	0	/	/
SMILES	tim23-1 inh	TIM10 inh	tim10-1 inh	SKKanGAS inh	NALP1 inh	PfHsp90 set2
Cc1ccc(-n2[nH]c(C)c(C=Nc3ccc(Br)cn3)c2=O)cc1	-6	2	-29	-1	-7	1
CC(C)(C)OC(=O)[C@H](Cc1ccccc1)NC(=O)c1nc[nH]c1C(=O)N[C@@H](Cc1ccccc1)C(=O)OC(C)(C)C	12	9	13	70*	/	-1
COc1ccc(O)c(C2=Nc3ccccc3N=C(c3cccs3)C2)c1	25	9	18	60*	-37	7
COc1ccc(N(C)S(=O)(=O)c2ccc(Cl)c(C(=O)NCC(C)(C)N3CCOCC3)c2)cc1	-2	0	27	/	/	7
CC(NC(=O)CSC(=S)N(C)C)C12CC3CC(CC(C3)C1)C2 (stereo not drawn)	/	/	/	/	29	-10
O=C(N/N=C1\CCCc2ccccc21)c1ccc([N+](=O)[O-])cc1Cl	17	33	29	2	7	7
CC(=O)c1ccc(C(=O)Nc2nnc(-c3ccc(Cl)cc3)o2)cc1	7	5	16	91*	-40	-1
O=[N+]([O-])c1ccc(/C=N/NC(=S)Nc2ccc(Cl)cc2Cl)s1	44	7	16	77*	/	-28
c1ccc(-n2c3ccccc3c3ccccc32)cc1	-5	-5	0	58*	8	/
c1ccc(Nc2nc(NCc3ccco3)c3ccccc3n2)cc1	-23	-2	-44	7	-7	14
Cc1cc(NS(=O)(=O)c2ccc(NC(=O)/C=C/c3ccco3)cc2)nc(C)n1	-1	10	-4	-4	38*	14
CCc1nc(N)nc(N)c1-c1ccc(NCCN)c([N+](=O)[O-])c1	/	/	/	/	/	-4
OCCC1CN(Cc2cccn2-c2nccs2)CCN1C1CCCCC1 (stereo not drawn)	6	-8	2	6	25*	21
Cc1c(C(=O)OCC(=O)Nc2cccc(S(N)(=O)=O)c2)oc2c1ccc1ccccc12	4	-7	8	66*	-9	-15
Cc1ccc(OCCN2CCN(c3nc(NCc4ccco4)c4ccccc4n3)CC2)cc1	-41	13	3	3	73*	5
O=C(CNc1cccc2ccccc12)N/N=C/c1ccc([N+](=O)[O-])o1	-7	-129	-40	131*	26	-17
COc1ccccc1C(=O)Nc1ccccc1C(=O)NCc1ccco1	28	5	23	1	3	11
OC1CCCN(c2c3c(nc4cc(-c5cccc(Cl)c5)nn24)CCC3)C1 (stereo not drawn)	21	-23	33	10	22	-16
Cc1cc(C(=O)N/N=C/c2ccc(N(C)C)o2)cs1	-7	-5	-9	3	31*	-18
Cc1cccc(C(=O)NC(=S)NNC(=O)Cc2ccccc2)c1	40	13	1	20	23	109*
COc1ccc(C2CC(c3cccs3)=NN2C(=O)CSc2nc3c(cnn3-c3ccccc3)c(=O)[nH]2)cc1 (stereo not drawn)	0	-12	-16	64*	19	5
Cc1cccc(-n2c(O)c(/C=N/NC(=O)c3ccccc3Cl)c3ccccc3c2=O)n1	-8	19	11	10	29	-7
COc1ccc(/C=N/NC(=O)CCC(=O)Nc2ccc(F)cc2)c(OC)c1	6	-13	-9	2	-1	4
CNc1ccccc(-c2ccc3ccccc3n2)c1=O	20	8	15	-4	53	/

Assay outcomes: PubChem BioAssay, several laboratories
